# From PubChem BioAssay AID1159580 (chemical genetic matrix, 2015)
# Out of some 5,500 compounds screened, about 2,000 (36%) were called active. Inconclusive results (about 18%) are left out. This is one part of the list. Unmarked numbers belong to inactive results. Rule as the data show it: active = normalized growth mostly below about 0.91 (no sharp cut-off); inconclusive = no clear call, values can overlap the other calls; inactive = mostly above about 0.92.
# Assay: chemical genetic growth profiling, strain panel (AID 1159580);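 also: tested at 20 µM; growth read once vehicle control cultures reached saturation at 30 °C; 1 = growth at the plate median or of vehicle wells; lower values mean less growth of the strain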
# Settings: S. cerevisiae deletion strains, growth OD
# [1] = locus YAR019C, strain CDC15, active compounds read low
# [2] = locus YBL105C, strain PKC1, active compounds read low
# [3] = locus YBR135W, strain CKS1, active compounds read low
# [4] = locus YBR136W, strain MEC1, active compounds read low
# [5] = locus YBR160W, strain CDC28, active compounds read low
# [6] = locus YDL017W, strain CDC7, active compounds read low
# [7] = locus YDL028C, strain MPS1, active compounds read low
# [8] = locus YDL101C, strain DUN1, active compounds read low
# [9] = locus YDL108W, strain KIN28, active compounds read low
# [10] = locus YDL132W, strain cdc53, active compounds read low
# [11] = locus YDL214C, strain PRR2, active compounds read low
# [12] = locus YDR052C, strain DBF4, active compounds read low
# [13] = locus YDR054C, strain cdc34, active compounds read low
# [14] = locus YDR226W, strain ADK1, active compounds read low
# [15] = locus YDR477W, strain SNF1, active compounds read low
# [16] = locus YER123W, strain YCK3, active compounds read low
# [17] = locus YER133W, strain GLC7, active compounds read low
# [18] = locus YFL009W, strain cdc4, active compounds read low
# [19] = locus YFL029C, strain CAK1, active compounds read low
# [20] = locus YFR003C, strain YPI1, active compounds read low
# [21] = locus YFR019W, strain FAB1, active compounds read low
# [22] = locus YFR028C, strain CDC14, active compounds read low
# [23] = locus YGR040W, strain KSS1, active compounds read low
# [24] = locus YGR052W, strain FMP48, active compounds read low
# [25] = locus YGR092W, strain DBF2, active compounds read low
# [26] = locus YHR030C, strain SLT2, active compounds read low
# [27] = locus YHR079C, strain IRE1, active compounds read low
# [28] = locus YHR082C, strain KSP1, active compounds read low
# [29] = locus YHR205W, strain SCH9, active compounds read low
# [30] = locus YIL147C, strain SLN1, active compounds read low
# [31] = locus YJL095W, strain BCK1, active compounds read low
# [32] = locus YJL128C, strain PBS2, active compounds read low
# [33] = locus YJL157C, strain FAR1, active compounds read low
# [34] = locus YJR016C, strain ILV3, active compounds read low
# [35] = locus YJR066W, strain TOR1 (second series), active compounds read low
# [36] = locus YJR066W, strain TOR1, active compounds read low
# [37] = locus YKL048C, strain ELM1, active compounds read low
# [38] = locus YKL067W, strain YNK1, active compounds read low
# [39] = locus YKL101W, strain HSL1, active compounds read low
# [40] = locus YKL193C, strain SDS22, active compounds read low
# [41] = locus YKL203C, strain TOR2, active compounds read low
# [42] = locus YLR113W, strain HOG1, active compounds read low
# [43] = locus YLR133W, strain CKI1, active compounds read low
# [44] = locus YLR403W, strain SFP1, active compounds read low
# [45] = locus YML070W, strain DAK1, active compounds read low
# [46] = locus YMR001C, strain CDC5, active compounds read low
# [47] = locus YMR205C, strain PFK2 (second series), active compounds read low
# [48] = locus YMR277W, strain FCP1, active compounds read low
# [49] = locus YNL006W, strain LST8, active compounds read low
# [50] = locus YNL020C, strain ARK1, active compounds read low
# [51] = locus YNL161W, strain CBK1, active compounds read low
# [52] = locus YNL183C, strain NPR1, active compounds read low
# [53] = locus YNL207W, strain RIO2, active compounds read low
# [54] = locus YNL222W, strain SSU72, active compounds read low
# [55] = locus YNL307C, strain MCK1 (second series), active compounds read low
# [56] = locus YOL078W, strain AVO1, active compounds read low
# [57] = locus YOL136C, strain PFK27, active compounds read low
# [58] = locus YOR061W, strain CKA2, active compounds read low
# [59] = locus YOR119C, strain RIO1, active compounds read low
# [60] = locus YOR231W, strain MKK1, active compounds read low
# [61] = locus YOR329C, strain SCD5, active compounds read low
# [62] = locus YPL031C, strain PHO85, active compounds read low
# [63] = locus YPL153C, strain RAD53, active compounds read low
# [64] = locus YPL204W, strain HRR25, active compounds read low
# [65] = locus YPL209C, strain IPL1, active compounds read low
# [66] = locus YPL256C, strain CLN2, active compounds read low
# [67] = locus YPR025C, strain CCL1, active compounds read low
# [68] = locus YPR106W, strain ISR1, active compounds read low
# [69] = locus YPR111W, strain DBF20, active compounds read low
# [70] = strain NNK1, active compounds read low
# [71] = strain TSCII, active compounds read low
compound,measurement,setting,value
FC(F)(F)Oc1ccc(OCc2n[nH]c(=S)n2-c2ccc(Cl)cc2)cc1,normalized growth,[1],0.984
same,normalized growth,[2],0.986
same,normalized growth,[3],0.989
same,normalized growth,[4],0.996
same,normalized growth,[5],0.991
same,normalized growth,[6],0.995
same,normalized growth,[7],0.99
same,normalized growth,[8],0.983
same,normalized growth,[9],0.987
same,normalized growth,[10],0.981
same,normalized growth,[11],1
same,normalized growth,[12],0.987
same,normalized growth,[13],0.989
same,normalized growth,[14],0.98
same,normalized growth,[15],0.994
same,normalized growth,[16],0.889
same,normalized growth,[17],1
same,normalized growth,[18],0.988
same,normalized growth,[19],0.985
same,normalized growth,[20],0.987
same,normalized growth,[21],0.988
same,normalized growth,[22],0.989
same,normalized growth,[23],1.01
same,normalized growth,[24],1.1
same,normalized growth,[25],0.944
same,normalized growth,[26],0.967
same,normalized growth,[27],1.07
same,normalized growth,[28],1.05
same,normalized growth,[29],1.01
same,normalized growth,[30],0.988
same,normalized growth,[31],1.15
same,normalized growth,[32],0.956
same,normalized growth,[33],1
same,normalized growth,[34],0.996
same,normalized growth,[35],0.986
same,normalized growth,[36],1.13
same,normalized growth,[37],0.965
same,normalized growth,[38],1.02
same,normalized growth,[39],0.986
same,normalized growth,[40],0.982
same,normalized growth,[41],1.05
same,normalized growth,[42],1.07
same,normalized growth,[43],1
same,normalized growth,[44],1
same,normalized growth,[45],1.01
same,normalized growth,[46],0.983
same,normalized growth,[47],1.01
same,normalized growth,[48],0.99
same,normalized growth,[49],0.986
same,normalized growth,[50],0.994
same,normalized growth,[51],0.989
same,normalized growth,[52],1.12
same,normalized growth,[53],0.99
same,normalized growth,[54],0.985
same,normalized growth,[55],0.999
same,normalized growth,[56],0.986
same,normalized growth,[57],0.994
same,normalized growth,[58],1.01
same,normalized growth,[59],1.02
same,normalized growth,[60],1.09
same,normalized growth,[61],0.99
same,normalized growth,[62],0.973
same,normalized growth,[63],0.983
same,normalized growth,[64],0.975
same,normalized growth,[65],0.987
same,normalized growth,[66],1.04
same,normalized growth,[67],0.991
same,normalized growth,[68],0.996
same,normalized growth,[69],0.992
same,normalized growth,[70],0.999
same,normalized growth,[71],0.987
FC(F)(F)Sc1ccc(OCc2n[nH]c(=S)n2-c2ccccc2)cc1,normalized growth,[1],0.989
same,normalized growth,[2],0.983
same,normalized growth,[3],0.988
same,normalized growth,[4],0.983
same,normalized growth,[5],0.988
same,normalized growth,[6],0.987
same,normalized growth,[7],0.986
same,normalized growth,[8],0.981
same,normalized growth,[9],0.987
same,normalized growth,[10],0.993
same,normalized growth,[11],0.945
same,normalized growth,[12],0.989
same,normalized growth,[13],0.978
same,normalized growth,[14],0.981
same,normalized growth,[15],0.943
same,normalized growth,[16],0.873
same,normalized growth,[17],0.911
same,normalized growth,[18],0.983
same,normalized growth,[19],0.989
same,normalized growth,[20],0.988
same,normalized growth,[21],0.936
same,normalized growth,[22],0.993
same,normalized growth,[23],0.949
same,normalized growth,[24],0.939
same,normalized growth,[25],0.874
same,normalized growth,[26],0.814 (active)
same,normalized growth,[27],0.896
same,normalized growth,[28],0.963
same,normalized growth,[29],0.957
same,normalized growth,[30],0.984
same,normalized growth,[31],0.917
same,normalized growth,[32],0.94
same,normalized growth,[33],0.92
same,normalized growth,[34],0.984
same,normalized growth,[35],0.906
same,normalized growth,[36],0.945
same,normalized growth,[37],0.953
same,normalized growth,[38],0.934
same,normalized growth,[39],0.891
same,normalized growth,[40],0.994
same,normalized growth,[41],0.961
same,normalized growth,[42],0.82 (active)
same,normalized growth,[43],0.938
same,normalized growth,[44],0.954
same,normalized growth,[45],0.92
same,normalized growth,[46],0.991
same,normalized growth,[47],0.946
same,normalized growth,[48],0.992
same,normalized growth,[49],0.986
same,normalized growth,[50],0.904
same,normalized growth,[51],0.986
same,normalized growth,[52],0.879
same,normalized growth,[53],0.985
same,normalized growth,[54],0.99
same,normalized growth,[55],0.91
same,normalized growth,[56],0.996
same,normalized growth,[57],0.931
same,normalized growth,[58],0.971
same,normalized growth,[59],1
same,normalized growth,[60],0.907
same,normalized growth,[61],0.985
same,normalized growth,[62],0.909
same,normalized growth,[63],0.916
same,normalized growth,[64],0.893
same,normalized growth,[65],0.984
same,normalized growth,[66],0.82 (active)
same,normalized growth,[67],0.989
same,normalized growth,[68],0.979
same,normalized growth,[69],0.959
same,normalized growth,[70],0.977
same,normalized growth,[71],0.983
